From the supplement of paper PMC10849652 come the findings set out here.

Targets with a hit are over-represented here; the source holds about 7,900 in all. About 0.6% of all pairs of compound and target were hits.

UniProt Q9NVC6, sequence (Q9NVC6 whole entry, looked up): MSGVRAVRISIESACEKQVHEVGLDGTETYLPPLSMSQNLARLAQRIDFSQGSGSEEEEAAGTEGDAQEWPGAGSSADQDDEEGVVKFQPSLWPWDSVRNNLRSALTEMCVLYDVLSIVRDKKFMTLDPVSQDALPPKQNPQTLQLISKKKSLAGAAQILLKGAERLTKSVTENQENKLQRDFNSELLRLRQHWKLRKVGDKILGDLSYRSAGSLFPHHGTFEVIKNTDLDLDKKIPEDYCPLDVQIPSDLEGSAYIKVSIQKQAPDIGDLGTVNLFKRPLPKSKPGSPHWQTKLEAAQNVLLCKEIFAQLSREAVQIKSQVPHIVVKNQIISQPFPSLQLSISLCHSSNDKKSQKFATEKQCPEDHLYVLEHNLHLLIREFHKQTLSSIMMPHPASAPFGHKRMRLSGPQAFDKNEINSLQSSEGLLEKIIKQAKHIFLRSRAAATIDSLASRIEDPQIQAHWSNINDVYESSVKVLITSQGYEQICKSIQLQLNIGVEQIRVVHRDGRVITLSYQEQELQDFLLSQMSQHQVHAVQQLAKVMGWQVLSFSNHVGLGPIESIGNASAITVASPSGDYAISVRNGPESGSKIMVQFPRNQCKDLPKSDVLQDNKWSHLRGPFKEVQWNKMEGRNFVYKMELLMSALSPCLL
UniProt Q6NUT3, sequence (Q6NUT3 whole entry, looked up): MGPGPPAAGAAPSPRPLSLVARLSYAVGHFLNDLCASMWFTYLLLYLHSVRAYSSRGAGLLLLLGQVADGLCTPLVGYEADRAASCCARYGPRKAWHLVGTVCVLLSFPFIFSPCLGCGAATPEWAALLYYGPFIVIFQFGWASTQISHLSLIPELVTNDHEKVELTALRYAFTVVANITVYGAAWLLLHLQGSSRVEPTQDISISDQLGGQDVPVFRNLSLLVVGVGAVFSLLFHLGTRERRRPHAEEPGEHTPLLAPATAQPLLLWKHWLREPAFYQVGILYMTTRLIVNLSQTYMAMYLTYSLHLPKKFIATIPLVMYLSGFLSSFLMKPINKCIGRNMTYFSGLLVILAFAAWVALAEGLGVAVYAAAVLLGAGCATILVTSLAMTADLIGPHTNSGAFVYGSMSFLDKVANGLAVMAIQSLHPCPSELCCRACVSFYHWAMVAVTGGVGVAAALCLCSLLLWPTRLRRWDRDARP
UniProt Q14974, sequence (Q14974 whole entry, looked up): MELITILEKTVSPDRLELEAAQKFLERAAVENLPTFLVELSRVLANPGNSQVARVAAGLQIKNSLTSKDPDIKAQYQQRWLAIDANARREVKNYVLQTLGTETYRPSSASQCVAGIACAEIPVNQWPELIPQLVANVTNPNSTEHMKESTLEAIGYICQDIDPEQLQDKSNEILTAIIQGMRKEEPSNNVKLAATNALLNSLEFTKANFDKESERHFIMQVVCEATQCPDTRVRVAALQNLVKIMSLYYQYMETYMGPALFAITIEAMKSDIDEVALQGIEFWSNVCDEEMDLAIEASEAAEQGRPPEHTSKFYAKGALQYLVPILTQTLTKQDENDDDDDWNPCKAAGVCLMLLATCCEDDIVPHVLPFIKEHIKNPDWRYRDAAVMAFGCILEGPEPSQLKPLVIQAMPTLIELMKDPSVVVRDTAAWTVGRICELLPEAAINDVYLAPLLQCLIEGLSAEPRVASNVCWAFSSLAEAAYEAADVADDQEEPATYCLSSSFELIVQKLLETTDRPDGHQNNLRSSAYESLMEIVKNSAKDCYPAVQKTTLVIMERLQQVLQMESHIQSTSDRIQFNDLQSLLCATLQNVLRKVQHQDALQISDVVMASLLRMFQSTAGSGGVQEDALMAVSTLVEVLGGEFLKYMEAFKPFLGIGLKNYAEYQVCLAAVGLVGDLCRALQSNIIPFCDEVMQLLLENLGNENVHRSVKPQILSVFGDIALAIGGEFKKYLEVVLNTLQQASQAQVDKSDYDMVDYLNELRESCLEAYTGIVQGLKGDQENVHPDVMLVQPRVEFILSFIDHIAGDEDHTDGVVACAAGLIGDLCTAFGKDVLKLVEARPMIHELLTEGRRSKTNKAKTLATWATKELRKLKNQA
UniProt Q13257, sequence (Q13257 whole entry, looked up): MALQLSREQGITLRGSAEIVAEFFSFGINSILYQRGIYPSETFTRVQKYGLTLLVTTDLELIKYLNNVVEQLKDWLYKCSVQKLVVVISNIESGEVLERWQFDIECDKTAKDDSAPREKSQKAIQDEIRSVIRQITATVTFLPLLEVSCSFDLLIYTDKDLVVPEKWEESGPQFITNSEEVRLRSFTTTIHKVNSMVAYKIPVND
UniProt O00629, sequence (O00629 whole entry, looked up): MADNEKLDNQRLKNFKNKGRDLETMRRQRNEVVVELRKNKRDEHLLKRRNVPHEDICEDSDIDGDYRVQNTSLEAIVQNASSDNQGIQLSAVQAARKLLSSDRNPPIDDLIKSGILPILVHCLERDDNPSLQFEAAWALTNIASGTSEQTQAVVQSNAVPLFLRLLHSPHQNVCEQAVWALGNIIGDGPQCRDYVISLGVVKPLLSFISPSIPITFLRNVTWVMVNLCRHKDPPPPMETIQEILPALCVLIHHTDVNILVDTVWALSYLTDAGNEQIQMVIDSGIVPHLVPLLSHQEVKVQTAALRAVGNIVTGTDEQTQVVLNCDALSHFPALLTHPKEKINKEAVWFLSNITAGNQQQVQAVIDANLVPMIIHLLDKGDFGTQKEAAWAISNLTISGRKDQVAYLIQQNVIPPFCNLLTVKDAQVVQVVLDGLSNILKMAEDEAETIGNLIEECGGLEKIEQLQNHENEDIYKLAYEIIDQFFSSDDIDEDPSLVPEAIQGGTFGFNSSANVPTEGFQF
UniProt Q99661, sequence (Q99661 whole entry, looked up): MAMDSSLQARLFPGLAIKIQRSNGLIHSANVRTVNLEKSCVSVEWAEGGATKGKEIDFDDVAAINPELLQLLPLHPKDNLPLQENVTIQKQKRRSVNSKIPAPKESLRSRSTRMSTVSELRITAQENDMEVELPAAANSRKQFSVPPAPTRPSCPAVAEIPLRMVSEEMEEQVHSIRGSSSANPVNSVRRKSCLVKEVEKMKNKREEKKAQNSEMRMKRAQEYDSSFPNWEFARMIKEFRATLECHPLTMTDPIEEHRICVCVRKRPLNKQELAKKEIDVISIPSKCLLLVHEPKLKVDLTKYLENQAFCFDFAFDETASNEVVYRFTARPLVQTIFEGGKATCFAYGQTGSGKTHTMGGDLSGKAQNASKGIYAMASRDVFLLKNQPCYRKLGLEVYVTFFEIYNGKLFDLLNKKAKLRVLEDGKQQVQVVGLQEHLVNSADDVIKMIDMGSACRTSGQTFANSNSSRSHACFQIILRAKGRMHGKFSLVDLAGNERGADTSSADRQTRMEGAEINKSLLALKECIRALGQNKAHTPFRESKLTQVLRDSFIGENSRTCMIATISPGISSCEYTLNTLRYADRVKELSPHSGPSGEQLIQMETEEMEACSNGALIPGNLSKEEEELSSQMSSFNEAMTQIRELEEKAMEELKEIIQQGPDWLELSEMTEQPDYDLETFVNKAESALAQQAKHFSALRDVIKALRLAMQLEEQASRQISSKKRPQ
UniProt P46734, sequence (P46734 whole entry, looked up): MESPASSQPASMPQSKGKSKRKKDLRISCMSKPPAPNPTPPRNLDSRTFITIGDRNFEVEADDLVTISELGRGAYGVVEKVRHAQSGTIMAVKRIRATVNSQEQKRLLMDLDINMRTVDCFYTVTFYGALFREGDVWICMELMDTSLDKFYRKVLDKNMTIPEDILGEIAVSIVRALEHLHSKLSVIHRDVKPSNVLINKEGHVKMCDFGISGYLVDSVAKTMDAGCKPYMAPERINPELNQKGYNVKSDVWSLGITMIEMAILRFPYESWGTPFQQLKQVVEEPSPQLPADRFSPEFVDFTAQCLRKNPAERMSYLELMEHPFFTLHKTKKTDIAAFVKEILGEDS
UniProt Q16644, sequence (Q16644 whole entry, looked up): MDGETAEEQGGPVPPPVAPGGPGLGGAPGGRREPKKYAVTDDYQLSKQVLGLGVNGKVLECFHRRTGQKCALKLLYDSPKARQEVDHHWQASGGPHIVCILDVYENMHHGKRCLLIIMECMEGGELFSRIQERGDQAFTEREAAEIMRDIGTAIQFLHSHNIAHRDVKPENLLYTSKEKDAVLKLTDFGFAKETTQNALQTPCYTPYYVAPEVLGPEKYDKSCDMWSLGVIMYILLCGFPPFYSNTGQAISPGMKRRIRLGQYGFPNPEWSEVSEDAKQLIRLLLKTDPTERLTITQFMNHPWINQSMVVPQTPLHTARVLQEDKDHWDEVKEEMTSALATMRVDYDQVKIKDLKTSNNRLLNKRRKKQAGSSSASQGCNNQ
UniProt Q9Y496, sequence (Q9Y496 whole entry, looked up): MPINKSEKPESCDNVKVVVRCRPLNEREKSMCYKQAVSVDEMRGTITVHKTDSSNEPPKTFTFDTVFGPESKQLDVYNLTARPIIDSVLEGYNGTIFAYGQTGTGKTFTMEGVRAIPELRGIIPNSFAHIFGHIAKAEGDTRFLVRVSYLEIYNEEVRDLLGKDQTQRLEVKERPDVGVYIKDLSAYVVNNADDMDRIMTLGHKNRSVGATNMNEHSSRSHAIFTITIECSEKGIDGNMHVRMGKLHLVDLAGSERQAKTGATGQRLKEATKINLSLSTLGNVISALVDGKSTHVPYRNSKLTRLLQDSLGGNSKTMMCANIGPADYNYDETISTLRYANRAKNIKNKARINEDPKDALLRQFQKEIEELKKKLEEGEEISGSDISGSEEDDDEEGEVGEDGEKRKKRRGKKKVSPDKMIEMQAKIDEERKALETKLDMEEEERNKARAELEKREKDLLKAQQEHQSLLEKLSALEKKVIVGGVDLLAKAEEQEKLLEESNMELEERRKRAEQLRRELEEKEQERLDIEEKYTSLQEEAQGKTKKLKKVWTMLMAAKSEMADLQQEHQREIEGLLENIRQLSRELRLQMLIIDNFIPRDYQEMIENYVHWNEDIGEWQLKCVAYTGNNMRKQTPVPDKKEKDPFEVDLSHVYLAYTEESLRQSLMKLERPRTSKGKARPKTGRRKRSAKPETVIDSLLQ

Compound in this test: c1cn2cc(-c3ccc4cn[nH]c4c3)nc(Nc3ccc(N4CCOCC4)cc3)c2n1 [entospletinib]
Briefly: log2 fold change, soluble protein after heating vs DMSO (PISA); higher = thermal stabilisation; K562 cells, 10 uM, 30 min; active = over 0.2 and 3.5 SD of the protein, either way, in both replicates (recomputed). A digest of the protocol:
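K562 cells at 2×10^6 cells/mL were treated for 30 min with 10 μM compound, and aliquots were heated for 3 min over 48°C-58°C before pooling. Extraction used PBS with 0.5% NP-40 at 4°C, and soluble protein was the supernatant after 21,000xg for 90 min, measured by TMTpro 16plex LC-MS/MS with channel sums equalised. Thermal stability values, relative to control samples and from duplicates, are log2 fold changes.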
As for KIF2C (UniProt Q99661), the log2 fold change was -0.097 (inactive).

On to MED17 (UniProt Q9NVC6), for which the log2 fold change was -0.068 (inactive).

For MAD2L1 (UniProt Q13257), the log2 fold change is 0.064 (inactive).

On to KPNB1 (UniProt Q14974), for which the log2 fold change was 0.078 (inactive).

For KIF3A (UniProt Q9Y496), the log2 fold change was 0.491 (active).

In the case of MAP4K4 isoform 6 (UniProt O95819), the log2 fold change is -0.103 (inactive).

As for LBR (UniProt Q14739), the log2 fold change was -0.174 (inactive).

As to MAP2K3 isoform 3 (UniProt P46734), the log2 fold change was 0.013 (inactive).

With KPNA4 (UniProt O00629), the log2 fold change is -0.058 (inactive).

For the target MAPKAPK3 (UniProt Q16644), the log2 fold change was 0.001 (inactive).

For MFSD12 isoform 3 (UniProt Q6NUT3), the log2 fold change is -0.089 (inactive).
